Consider 13 compounds from PubChem BioAssay (NCI).

This is part of a sample that, as a whole, favours compounds with a hit. Of some 83,000 tested, about 20% had one in any assay.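 In brief: 96-well plates, 48 h treatment, single concentration, percent growth endpoint.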 Unmarked numbers belong to inactive results. The source made the active and inactive calls. Rule for the calls: active = growth percent below 10; inactive = the rest.

The first test deals with HCT-15 colon. The experiment in a line: NCI-60 one-dose screen, 48 h (100 = growth as untreated, 0 = no growth, -100 = all killed). As to conditions: 10 µM unless noted.
Regarding `Cc1nc([P+](c2ccccc2)(c2ccccc2)c2ccccc2)c(Sc2sc(-c3ccccc3)nc2[P+](c2ccccc2)(c2ccccc2)c2ccccc2)o1`, the growth was 30.2%. On the same count and under the same terms, with `O=C1NC(=Nc2ccc(S(=O)(=O)Nc3nccs3)cc2)S/C1=C\c1coc2ccccc2c1=O` the figure was 104%; with `Cc1ccc(Sc2sc(-c3ccccc3)nc2[P+](c2ccccc2)(c2ccccc2)c2ccccc2)cc1`, 1.24% (active); with `Clc1ccccc1-c1nc(Nc2nc3ccccc3s2)nc(C(Cl)(Cl)Cl)n1`, 19.2%.

A further test concerns HT29 colon. Described as above. As to conditions: 10 µM unless noted.
Take `O=C1/C(=C\c2ccc(Br)o2)SC(=S)N1CCc1ccc(O)cc1`: the growth was 114%. For the compound `N#CC1=C(N)Oc2ccc3ccccc3c2C1c1ccccc1` (stereo not drawn), the growth is 17.7%.

`N#CC1=C(N)Oc2ccc3ccccc3c2C1c1ccccc1Cl` (stereo not drawn): the growth is 22.2%. On the same count and under the same terms, with `CCSc1sc(-c2ccc(C)cc2)nc1[P+](c1ccccc1)(c1ccccc1)c1ccccc1` the figure was 2.52% (active); with `Fc1ccc2nc(-c3cc(-c4ccc5c(c4)OCO5)n[nH]3)[nH]c2c1`, 61.6%; with `CC(=O)c1c(C)[nH]c(-c2nc3ccc(N4CCN(C)CC4)cc3[nH]2)c1-c1ccc2c(c1)OCCO2`, 14.2%. As for `COc1cc2nc(Cl)nc(Nc3cccc(C(=O)/C=C/c4ccc(Br)cc4)c3)c2cc1OC`, the growth is 68.4%.

Take `COc1c(N)c2c(c([N+](=O)[O-])c1OC)C(=O)OC2`: the growth was 102%. Take `N#C/C(=C\c1ccc(-c2cccc(C(F)(F)F)c2)o1)c1nc(-c2ccco2)cs1`: the growth was 99.8%.
